Results as given in PubChem BioAssay AID485346 (Sanford-Burnham Center for Chemical Genomics, 2010).
In all, about 330,000 compounds went through this assay and about 10,000 (3%) were called active. This excerpt belongs to a sample that is enriched for actives. A number with no mark means an inactive call.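 The calls were made as follows: active = inhibition of at least 50% at 8 µM in the primary screen; inactive = the rest.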

These compounds were tested against Protein Mdm4 (Homo sapiens) + E3 ubiquitin-protein ligase Mdm2 (Homo sapiens) (UniProt O15151+Q00987) (assay: inhibitors of human Mdm2-MdmX association, primary screen, cell-based, luminescence, split luciferase, SaOS-2, uHTS (AID 485346)). Settings: SaOS-2 split-luciferase Mdm2/MdmX complementation, at 8 µM, hits give high values.
Protein Mdm4 (Homo sapiens) + E3 ubiquitin-protein ligase Mdm2 (Homo sapiens), sequence (O15151 whole entry, looked up): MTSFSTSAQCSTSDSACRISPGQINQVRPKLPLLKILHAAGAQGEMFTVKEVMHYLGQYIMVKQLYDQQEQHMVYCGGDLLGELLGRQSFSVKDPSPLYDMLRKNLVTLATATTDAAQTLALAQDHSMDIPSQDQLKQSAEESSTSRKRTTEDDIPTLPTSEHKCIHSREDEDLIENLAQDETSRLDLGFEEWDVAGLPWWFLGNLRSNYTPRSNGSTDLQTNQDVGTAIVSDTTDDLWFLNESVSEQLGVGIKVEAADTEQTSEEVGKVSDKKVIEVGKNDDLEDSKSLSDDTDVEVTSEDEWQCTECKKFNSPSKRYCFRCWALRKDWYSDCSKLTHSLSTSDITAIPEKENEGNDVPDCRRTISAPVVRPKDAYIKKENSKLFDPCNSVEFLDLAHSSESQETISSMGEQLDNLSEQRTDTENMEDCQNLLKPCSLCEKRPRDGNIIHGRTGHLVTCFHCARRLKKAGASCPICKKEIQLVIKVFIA
Protein Mdm4 (Homo sapiens) + E3 ubiquitin-protein ligase Mdm2 (Homo sapiens), sequence (Q00987 whole entry, looked up): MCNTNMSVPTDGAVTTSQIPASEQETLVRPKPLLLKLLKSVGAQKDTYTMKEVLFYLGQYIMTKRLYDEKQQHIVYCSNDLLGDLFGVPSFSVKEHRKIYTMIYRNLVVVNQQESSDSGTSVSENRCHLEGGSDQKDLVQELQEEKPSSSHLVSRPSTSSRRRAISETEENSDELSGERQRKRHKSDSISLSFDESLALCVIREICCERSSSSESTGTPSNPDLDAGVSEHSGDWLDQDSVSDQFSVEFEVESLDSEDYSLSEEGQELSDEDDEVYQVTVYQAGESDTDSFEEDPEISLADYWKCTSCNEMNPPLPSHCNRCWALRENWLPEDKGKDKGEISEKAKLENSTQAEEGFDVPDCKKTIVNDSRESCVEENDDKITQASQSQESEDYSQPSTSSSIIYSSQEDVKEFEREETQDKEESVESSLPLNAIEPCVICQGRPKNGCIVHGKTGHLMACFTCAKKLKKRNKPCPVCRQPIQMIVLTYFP

SMILES	inhibition
O=C(CCn1c(=S)[nH]c2cc3c(cc2c1=O)OCO3)NCc1ccc(Cl)cc1	56.3% (active)
O=c1[nH]c(/C=C/c2cccc(Br)c2)nc2ccccc12	48.2%
CCc1cccc(NC(=O)COC(=O)c2cc(=O)c3ccccc3o2)c1	13.3%
Nc1ccc(C(=O)NCc2ccccc2)cc1	3.98%
CSc1ccccc1NC(=O)COC(=O)CCCOc1ccc(C)cc1	2.26%
O=C(Nc1ccc2c(c1)OCCO2)C1CCCC1	55% (active)
CC(=O)N1CCC(N(C(=O)Nc2ccc(Cl)cc2)C(C)C)CC1	-29%
COc1ccc(N2CC(NS(=O)(=O)c3ccc4ccccc4c3)CC2=O)cc1 (stereo not given)	4.41%
Cc1ccc(C(=O)NNc2ncnc3ccccc23)cc1	-48.9%
CC(O)CN(Cc1ccc(Cl)cc1)CC(C)O (stereo not given)	14.3%
Cc1cccn2c(=O)c3cc(C(=O)NCC4CCCO4)c(=N)n(Cc4ccc(F)cc4)c3nc12 (stereo not given)	19.6%
COc1ccc(Br)c2c1C(=O)CC2	7.81%
COc1ccc(-c2nn(C)c(=O)c3ccccc23)cc1NC(=O)COc1ccccc1	70.8% (active)
COC(C[C@@H](O)[C@H](C)[C@H](O)COCc1ccccc1)OC	26.1%
CCn1nc(C)c(CNC(=O)C2CCC(=O)N(Cc3cccc(F)c3)C2)c1C (stereo not given)	28.2%
C=C(C)COc1ccc(-c2ncncc2-c2ccc(OC)cc2)c(O)c1	29.3%
COc1ccc(-c2nnc(SC(C)C(=O)NC3CC3)o2)cc1 (stereo not given)	19.9%
CCOc1ccc(NC(=O)CN(C)C(=O)Cc2sc(C)nc2-c2ccc(F)cc2)cc1OCC	10.8%
CCN1CCCC1CNC(=O)c1cc2c(=O)n(C)c3ccccc3c2n1C (stereo not given)	18.3%
CN1CCC(N(C)S(=O)(=O)c2ccc(NC(=O)c3cccc(C#N)c3)cc2)CC1	-11.1%
Cn1nnnc1SCC(=O)Nc1sccc1C(N)=O	0.655%
CN(C)c1ccc(-n2cccc2/C=C2/SC(=Nc3ccc(F)cc3)NC2=O)cc1	53.3% (active)
CCCn1c(C)cc(-c2csc(NC(=O)CCc3nc4ccccc4c(=O)[nH]3)n2)c1C	13.7%

SMILES	inhibition
Cc1onc(-c2c(F)cccc2Cl)c1C(=O)N(C)CC(=O)Nc1cccc(F)c1	-8.71%
CN(C)/C=C/c1c(C#N)c(=O)ncn1Cc1ccccc1	13.9%
O=C(Nc1cnn(Cc2ccc(Cl)cc2)c1)C1CCCC1	20.2%
CN(C)c1nc2n(c(=O)n1)CCO2	-0.85%
CN(C)CCn1c(=S)[nH]c2ccc(Cl)cc2c1=O	8.17%
CCOc1cc2[nH]c(=S)n(Cc3ccc(C(=O)NCCOC)cc3)c(=O)c2cc1OCC	19.2%
CCn1nc(C(=O)NNC(=O)C2CSC3(C)CCC(=O)N23)c2ccccc2c1=O (stereo not given)	25.6%
COc1ccc(-c2c(C(C)=O)c(C)nc3sc4c(=O)n(-c5ccc(C)cc5)nnc4c23)cc1	16.5%
COC(=O)CSC1=C(C#N)C(c2ccccc2OC)C(C(=O)OC)C(=O)N1 (stereo not given)	15.2%
O=C(OCc1cc(=O)n2ccsc2n1)C1(c2ccc(Cl)cc2)CC1	-13.2%
CCC(CO)Oc1cc(NCc2ccccc2)c2ncn(C3CCCC3)c2c1 (stereo not given)	7.28%
CC1=C(C)CC(C(=O)NNC(=O)c2ccccc2O)C(C(=O)O)C1 (stereo not given)	60.5% (active)
CC(=O)c1cc(CN2CCC(C(=O)Nc3cccc(-c4cscn4)c3)CC2)cs1	19.1%
CCc1nc2sc3c(Cl)ncnc3c2c2c1CCCC2	64.4% (active)
CC(OC(=O)CNC(=O)c1ccc(Cl)c([N+](=O)[O-])c1)C(=O)NCc1ccco1 (stereo not given)	27.3%
Cc1ccc(C)c(N2CCN(C(=O)CCCCCn3c(=S)[nH]c4ccc(N5CCOCC5)cc4c3=O)CC2)c1	85.6% (active)
COc1cc2[nH]c(=S)n(Cc3ccc(C)o3)c(=O)c2cc1OC	2.31%
O=S(=O)([N-]c1nc2ccccc2nc1-[n+]1ccc(Cc2ccccc2)cc1)c1ccc(Br)s1	71.9% (active)
O=C(Cc1nc2ccccc2[nH]c1=O)c1ccc(Cl)cc1	-186%
CCN(C[C@H]1N[C@@](CC)(C(=O)OC)[C@H]2C(=O)N(Cc3ccccc3)C(=O)[C@@H]12)S(=O)(=O)c1ccccc1	9.24%
COc1ccccc1/C=N/Nc1nc(C)c(C(C)=O)s1	-49.5%
CSCC[C@H](NC(=O)NC1CCCC1)C(=O)O	-12.4%
CCc1ccc(NC(=O)C(C)OC(=O)/C=C/c2cccc([N+](=O)[O-])c2)cc1 (stereo not given)	-11%

SMILES	inhibition
CN(C)/C=C(/C(=O)c1ccccc1Cl)S(C)(=O)=O	-2.89%
COc1cc(SC)ccc1C(=O)Nc1nc(C)cs1	70.4% (active)
O=C(Nc1nc(-c2ccco2)c(-c2ccco2)s1)c1ccco1	27%
Cc1ccc(OCCCC(=O)Nc2ccc3c(c2)OCCO3)cc1	17%
CCN1C(=O)N[C@@H](c2ccccc2)C(C(=O)OC)=C1C	6.41%
Cc1c(C(=O)NCCN2CCOCC2)sc2nc(-c3ccc(F)cc3)cn12	7.76%
CC1(c2ccccc2)NC(=O)N(CC(=O)Nc2cc(Cl)ccc2N2CCOCC2)C1=O (stereo not given)	6.67%
Cc1noc(NS(=O)(=O)c2ccc(NC(=O)c3oc4ccc(F)cc4c3C)cc2)c1C	-34%
CCCc1cc(=O)[nH]c(SCC(=O)OCc2ccccc2)n1	18.4%
Cc1cc(C)nc(N/N=C/c2c(C)oc3ccccc23)n1	33.3%
O=C(CSc1cccc2cccnc12)N/N=C/c1cccnc1	54.3% (active)
O=C(CNS(=O)(=O)c1ccc2c(c1)OCCCO2)N1CCN(c2ccc(F)cc2)CC1	7.54%
COc1ccc(C2=Nn3c(nnc3-c3ccccc3OC)SC2)cc1OC1CCCC1	88.2% (active)
CCN(CC(=O)NCCCN1CCOCC1)S(=O)(=O)c1cc(Cl)ccc1Cl	20.3%
CN(C(=O)CSc1nncc2ccccc12)C1CCCCC1	-30.3%
CCCCCCC(=O)N(O)C1CC(=O)N(c2ccccc2)C1=O (stereo not given)	61.2% (active)
CN1CCc2ccccc2C1Cc1ccccc1NC(=O)c1sc2ccccc2c1Cl (stereo not given)	12.4%
C/C(=N\OCC(=O)O)c1ccc(Cl)cc1	-3.73%
COc1ccc(NC(=O)c2cc(-c3cc(OC)c(OC)c(OC)c3)nc3ccccc23)c(OC)c1	61.6% (active)
COc1ccc(CNC(=O)c2ccc3oc(C(C)C)nc3c2)cc1	-34.8%
CC1CCCN(c2ccc(C(=O)NCCc3ccccc3)cn2)C1 (stereo not given)	-61.6%
O=C(/C=C/c1ccc(Cl)cc1)Nc1ccc(Br)cn1	77.5% (active)
O=c1cc(C(F)(F)F)[nH]c(=O)n1C1CCCCC1	-23.2%

SMILES	inhibition
Cc1ccc(S(=O)(=O)N2CCN(C(=O)Cn3c(=O)cnc4ccccc43)CC2)c(C)c1	12.2%
Cn1cc(S(=O)(=O)N2CCN(c3ccc(F)cc3)CC2)c(=O)n(C)c1=O	8.49%
CC(=O)NCC(=O)NC1CCCc2c1cnn2-c1ccccc1F (stereo not given)	-11.2%
CC(=O)N1CCc2c(sc(NC(=O)CCS(=O)(=O)c3ccc(C)cc3)c2C(N)=O)C1	25.4%
COc1ccc(N(C(=O)c2ccc(C)cc2)S(=O)(=O)c2cccs2)cc1	17.4%
O=C(C1CCC(=O)N(C2CC2)C1)N1CCN(c2ccc(Cl)cc2)CC1 (stereo not given)	-4.59%
O=C(c1cccc(S(=O)(=O)N2CCCC2)c1)N(Cc1ccco1)C1CCS(=O)(=O)C1 (stereo not given)	10.9%
COc1cccc2[nH]c(C(=O)NCCc3ccccc3)cc12	-35.8%
CCC(C)Cn1c(O)cc2nn(-c3nc4ccccc4s3)c(=O)c-2c1C (stereo not given)	39.4%
CC(=O)NC1CCN(CC(=O)Nc2nccs2)CC1	10.5%
CCOC(=O)CSc1nncc2ccc(OC)c(OC)c12	0.893%
C=CCn1c(-c2ccc(Cl)cc2)ccc(C#N)c1=O	1.15%
Cc1cccc(C(=O)Nc2ccc(CC(=O)O)cc2)c1	-7.55%
CC(C)(C)C(=O)NC1CC2CCCC(C1)N2C(=O)Nc1ccccc1F (stereo not given)	-1.01%
N=c1n(CCc2ccccc2)c2ccccc2n1Cc1ccccc1F	64.2% (active)
CN(Cc1ccccc1)C(=O)CSc1nc2ccccc2[nH]1	-10.7%
COc1cccc(OC)c1C(=O)Nc1sc2c(c1C(N)=O)CCCC2	19%
COC(=O)c1cc(NC(=O)c2nn(C)c(=O)c3ccccc23)cc(C(=O)OC)c1	51.2% (active)
NC(N)=Nc1nc(-c2ccccc2)c2cc(Cl)ccc2n1	97.4% (active)
Cc1ccc(Nc2nnc(SC(C)C(=O)NC3CC3)s2)cc1 (stereo not given)	22.3%
Cc1ccc(/C=C/C(=O)OCC(=O)Nc2cccnc2Cl)cc1	7.79%
